# Measurements published in article PMC4336329 (PLoS ONE, 2015).
# In all, about 310,000 compounds went through this assay and about 14,000 (4.5%) showed an effect of 50% or more. The effect is printed as a negative number. Shown is part of a subset that was picked to be rich in strong results.
# Biological target: human ether-à-go-go-related gene (hERG) potassium channel (human, UniProt Q12809)
# Test: primary screen, population patch clamp on CHO cells stably expressing hERG; higher = less effect of the substance
# 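Note: peak tail current of the secondary pulse compared with the same well before compound.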
# human ether-à-go-go-related gene (hERG) potassium channel, sequence (Q12809 whole entry, looked up): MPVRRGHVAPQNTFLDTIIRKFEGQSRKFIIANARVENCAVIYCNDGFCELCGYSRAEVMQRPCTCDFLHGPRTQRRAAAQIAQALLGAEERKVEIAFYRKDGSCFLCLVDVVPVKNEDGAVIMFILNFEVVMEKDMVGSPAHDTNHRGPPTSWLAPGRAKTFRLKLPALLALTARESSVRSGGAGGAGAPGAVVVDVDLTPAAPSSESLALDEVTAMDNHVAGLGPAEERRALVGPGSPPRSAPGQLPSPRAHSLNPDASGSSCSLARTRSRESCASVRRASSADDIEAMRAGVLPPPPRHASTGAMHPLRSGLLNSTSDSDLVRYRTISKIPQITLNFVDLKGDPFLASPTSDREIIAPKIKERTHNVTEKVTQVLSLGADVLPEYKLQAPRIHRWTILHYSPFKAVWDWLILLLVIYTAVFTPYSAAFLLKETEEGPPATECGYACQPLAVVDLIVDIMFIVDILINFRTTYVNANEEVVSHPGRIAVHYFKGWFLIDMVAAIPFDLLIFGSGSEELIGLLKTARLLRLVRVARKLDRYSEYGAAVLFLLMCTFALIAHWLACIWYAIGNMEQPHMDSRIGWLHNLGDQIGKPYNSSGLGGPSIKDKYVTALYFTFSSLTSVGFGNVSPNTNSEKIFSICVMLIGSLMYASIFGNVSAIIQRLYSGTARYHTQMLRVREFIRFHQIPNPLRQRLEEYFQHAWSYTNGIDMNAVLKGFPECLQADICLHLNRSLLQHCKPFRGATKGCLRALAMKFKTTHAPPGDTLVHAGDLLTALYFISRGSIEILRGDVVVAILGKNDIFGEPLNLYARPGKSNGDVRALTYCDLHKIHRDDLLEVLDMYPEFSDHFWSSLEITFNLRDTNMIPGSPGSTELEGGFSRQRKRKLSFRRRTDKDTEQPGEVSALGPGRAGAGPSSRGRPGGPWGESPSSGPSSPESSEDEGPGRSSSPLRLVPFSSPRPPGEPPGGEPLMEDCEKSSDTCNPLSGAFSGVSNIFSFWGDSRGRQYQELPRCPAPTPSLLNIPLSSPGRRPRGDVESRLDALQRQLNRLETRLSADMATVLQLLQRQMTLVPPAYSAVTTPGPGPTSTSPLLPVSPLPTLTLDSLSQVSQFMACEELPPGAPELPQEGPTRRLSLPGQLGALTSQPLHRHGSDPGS
row,Structure (SMILES),"hERG current change (%, negative = inhibition) at 10uM [%]"
1,Cc1ccc(Nc2nnc(-c3ccc4c(c3)OCO4)o2)c(C)c1,19.8
2,COc1ccc(-c2noc(CSc3nc(N)cc(=O)[nH]3)n2)cc1,0.145
3,CCOc1ccc(OCCC(=O)N(CC)CC(=O)NCc2ccc(Cl)cc2)cc1,-60.5
4,O=C(Nc1nnc(S(=O)(=O)N2CCOCC2)s1)c1ccccc1F,16.7
5,CCOC(=O)c1c(-c2ccc(OC)cc2)csc1NC(=O)CCN1CCOCC1,-53.2
6,O=C(c1ccc(F)cc1)C1CCN(C(=O)c2ccccc2)CC1,-9.13
7,COc1ccccc1CCN1CCCC(CN(C)CC(C)(C)CO)C1 (stereo not drawn),-0.609
8,CCN(CC)CCn1c2c(c(SCC(=O)Nc3nc(C)cs3)nc1=O)CCCC2,-70.1
9,O=C(O)c1ccc(CS(=O)(=O)c2c(Cl)cccc2Cl)o1,19
10,O=S(=O)(c1ccc(Cl)nc1)N1CCCCC1,-1.17
11,O=C(Nc1cccc(-c2nc3ccccc3s2)c1)c1cccs1,-53.1
12,Cc1c(OCC(=O)NCCCn2ccnc2)ccc2c3c(c(=O)oc12)CCC3,-26.7
13,Cc1ccc(C(=O)N2CCC(C(=O)c3c(C)cc(C)cc3C)CC2)cc1,-38.5
14,CSc1ccc(/C=C(/NC(=O)c2ccc(C)cc2)C(=O)Nc2cccc(F)c2)cc1,6.66
15,CSc1ccc(CN(C)C(=O)C2CCN(C(=O)Nc3ccccc3)CC2)cc1,-67.4
16,CC(=O)c1ccc(NC(=O)CSc2nnc3ccc(-c4ccccn4)nn23)cc1,-10.5
17,O=C(CN1CCN(Cc2ccc(F)cc2)CC1)NCCc1ccccc1,-13.6
18,O=C(Nc1ncccc1O)c1cccc(S(=O)(=O)NCc2ccccc2)c1,-20.3
19,CSCCC(NC(=O)c1ccccc1Cl)C(=O)N1CCCCCCC1 (stereo not drawn),-6.4
20,CN(C)C(=O)CCC(=O)N(C)CC1CCCN(CCc2ccc(F)cc2)C1 (stereo not drawn),-38.1
21,O=c1c2cc(NC(=S)NC3CCN(Cc4ccccc4)CC3)ccc2nc2n1CCCCC2,-10.4
22,CCn1c(CSc2nc3ccccc3s2)nnc1SCC(=O)c1ccc(O)cc1O,12.2
23,CCOCCCNC(=S)N(Cc1ccccc1)Cc1nc2ccccc2c(=O)[nH]1,-22.3

row,Structure (SMILES),"hERG current change (%, negative = inhibition) at 10uM [%]"
1,CCCCCCn1c(N2CCC(C(N)=O)CC2)nc2c1c(=O)n(C)c(=O)n2C,-56.4
2,CCn1c(=S)sc2c(=O)n(CC(=O)Nc3cccc(Cl)c3)c(C)nc21,6.27
3,Cc1cc(C)n(-c2ccc(C(=O)N3CCN(S(=O)(=O)c4ccc(Cl)cc4)CC3)cc2)n1,-25.8
4,O=C(O)c1cc(S(=O)(=O)NC2CCCc3ccccc32)ccc1O (stereo not drawn),13.5
5,COCCNC(=O)c1ccccc1-c1nc(-c2ccccc2Cl)no1,-9.09
6,CCc1ccc2[nH]c(=O)c(CN(CCN(C)C)C(=S)NCc3ccco3)cc2c1,-52
7,CCc1ccc(NC(=O)CSC2=C(C#N)C(c3ccco3)C3=C(CCCC3=O)N2)cc1 (stereo not drawn),-1.71
8,COc1cccc(NC(=O)CN(C)C(C)C(=O)Nc2ccc(S(=O)(=O)N3CCCC3)cc2)c1 (stereo not drawn),-0.933
9,CC(=O)O.COc1c(O)ccc(C2NC(=O)NC(C)=C2C(=O)Nc2ccccc2C)c1[N+](=O)[O-] (stereo not drawn),31.9
10,Cc1cc(C)n(CCn2nc(C)cc2C)n1,4.43
11,CCOC(=O)N1CCN(S(=O)(=O)c2ccc(C(=O)N(CCN(C)C)c3nc4ccc(CC)cc4s3)cc2)CC1.Cl,-51.9
12,O=C(CN1CCN(Cc2ccccc2F)CC1)Nc1ccccc1Cl,-27.6
13,CCc1ccc2nc(N3CCC(C(=O)N4CCC5(CC4)OCCO5)CC3)sc2c1,-42.5
14,Cc1cccc2c1-c1sc(C(=O)Nc3ccccc3N3CCN(C)CC3)cc1CO2,-13.4
15,CC(O)CNc1nc2c(c(=O)n(Cc3ccc(Cl)c(Cl)c3)c(=O)n2C)n1C (stereo not drawn),-17.3
16,CCn1c(SCC(=O)c2ccc3ccccc3c2)nnc1-c1cccs1,-8.29
17,O=C(COc1ccc2ccccc2c1)N1CCN(Cc2ccncc2)CC1.O=C(O)C(=O)O,-33.9
18,COc1cccc(C2C(C#N)=C(N)Oc3cc(C)n(Cc4ccccn4)c(=O)c32)c1OC (stereo not drawn),3.7
19,N#C/C(=C\C=C\c1ccccc1)C(=O)NCc1ccco1,-3.85
20,COc1ccc2[nH]c3c(c2c1)CCN1C(=O)N([C@@H](C)C(=O)NCC2CCCO2)C(=O)[C@]31C (stereo partly drawn),-6.78
21,CCCc1cc(=O)oc2c(C)c(OCC(=O)Nc3cccnc3)ccc12,-63.6
22,O=C(CCS(=O)(=O)c1cccs1)N1CCCC1,3.18
